DT40 TDP1 no CPT – qHTS for Inhibitors of human tyrosyl-DNA phosphodiesterase 1 (TDP1): qHTS in cells in absence of CPT | DT40 Tdp1-/- hTDP1 cells, no CPT, ATP luminescence, 48 h | Potency, µM (highest dose often 46.2 µM), inactives show at the highest dose activity change, negative = growth inhibition, hits mostly inhibitors | hit rate 15% among 420,000; also: % is scaled to controls: 0 for no effect and ±100 for the full control effect; nearly all actives have a fitted effect of over 55% in size
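No-CPT arm: Tdp1-/-;hTDP1 DT40 cells (400/well) plus compounds, incubated ≥48 hr at 37 °C. Readout CellTiter-Glo luminescence.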
HT1080 IDH1KD tx – qHTS for induction of synthetic lethality in tumor cells producing 2HG: qHTS for the HT-1080-IDH1KD cell line; HT-1080 IDH1 knockdown viability, ATP luminescence, 48 h; AID 686971, 2013; Potency, µM (top dose mostly 46.1 µM), for inactives: at the top dose activity, negative = toxicity, hits mostly cytotoxic; hit rate 2% among 360,000;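 also: 0% = DMSO wells and -100% = cell-free medium wells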
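% activity derives from luminescence (CellTiter-Glo), normalised to DMSO and no-cell wells. HT-1080-IDH1KD cells, 750/well, had 48 h compound exposure at 37 °C.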
DT40 TDP1 CPT – qHTS for Inhibitors of human tyrosyl-DNA phosphodiesterase 1 (TDP1): qHTS in cells in presence of CPT; chicken DT40 Tdp1-/-;hTDP1 cells + 20 nM CPT, ATP luminescence, 48 h; Potency, µM (series often up to 46.2 µM), for the others: top-dose activity change, negative = growth inhibition, usual class: inhibitors; hit rate 12% among 420,000; AID 686979, 2013; also: % is scaled to controls: 0 for no effect and ±100 for the full control effect; nearly all actives have a fitted effect of over 55% in size
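Chicken DT40 Tdp1-/- cells complemented with human TDP1, 400 cells/well, exposed to compounds plus 20 nM camptothecin for at least 48 h at 37 C; viability read as ATP content by CellTiter-Glo luminescence.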
TGFb inhibitor – qHTS for Inhibitors of TGF-b. Potency, µM (doses to about 46.1 µM), inactives show at the top dose activity, negative = inhibition, hits mostly inhibitors. HepG2 CAGA-GFP TGF-b/SMAD3 reporter, GFP fluorescence, 18 h; TGF-beta stimulated, 500 pg/mL final. hit rate 1.2% among 410,000; also: % is scaled to controls: 0 for no effect and ±100 for the full control effect; nearly all actives have a fitted effect of over 65% in size
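Using HEPG2 CAGA-GFP reporter cells at 1000 cells/well, we pinned test compounds, stimulated with recombinant TGF-beta (500 pg/mL final) and measured total well GFP after 18 h.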
HT1080NT lethal – qHTS for induction of synthetic lethality in tumor cells producing 2HG: qHTS for the HT-1080-NT fibrosarcoma cell line; HT-1080-NT fibrosarcoma viability, CellTiter-Glo ATP luminescence, 48 h; Potency, µM (titrated, usually from 46.1 µM), for inactives: at the highest dose activity, negative = less viability, hits mostly cytotoxic; hit rate 1.6% among 360,000; AID 686970, 2013;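 also: NT is the 2HG producing partner of a matched IDH1 knockdown line; 0% = DMSO-treated cells and -100% = media-only wells without cells; nearly all actives have a fitted effect of over 55% in size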
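Viability of the 2HG-overproducing fibrosarcoma line after 48 hours of compound exposure at 37 degrees C was determined by luminescence with CellTiter-Glo, and concentration-effect curves were then fitted and categorized.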
HepG2 tox – qHTS for Inhibitors of TGF-b: Cytotox Counterscreen. HepG2 CAGA-GFP viability, ATP luminescence, 18 h. Potency, µM (doses to about 46.1 µM), for inactives: at the highest dose activity change, negative = cytotoxicity, actives largely listed as cytotoxic. hit rate 0.76% among 410,000
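HepG2 CAGA-GFP cells (1000/well, DMEM with 1% FBS) received compound, then TGF-beta at 500 pg/mL final, and were incubated 18 hours at 37 degrees C. Viability was read by CellTiter-Glo luminescence. Media-only wells were set as complete cell-killing and DMSO as no toxicity.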
Numbers without * were called inactive; ! = not active in a repeat. Shown are actives, neighbours in structure and some others; about 17% of the full set was active somewhere. Calls follow the shape of the dose curve; as a rule, active = well fitted curve in the direction sought with a large enough effect; inconclusive = small, poorly fitted or top-dose-only effect, or another doubt; inactive = no such curve, though single readings can be large; an effect the other way counts as inactive or inconclusive. Potency is read from the fitted curve at half-maximal effect.

For COc1cccc(C(C)NC(=O)c2c(F)cccc2Cl)c1 (centres undefined) the results were DT40 TDP1 no CPT -12%, HT1080 IDH1KD tx 12%, DT40 TDP1 CPT 2%, TGFb inhibitor 23%, HT1080NT lethal 0% and HepG2 tox 3%.
`COc1cc2c(NC3CCN(C)CC3)nc(N3CCCN(C)CC3)nc2cc1OCCCCN` gave DT40 TDP1 no CPT inconclusive, DT40 TDP1 CPT inconclusive, TGFb inhibitor inconclusive and HepG2 tox -14%.
Screening COC(=O)C1=C(C)NC(C)=C(C(=O)OC(C)(C)CN(C)CCC(c2ccccc2)c2ccccc2)C1c1cccc([N+](=O)[O-])c1 (centres undefined) returned DT40 TDP1 no CPT 8.4µM* and DT40 TDP1 CPT 8.4µM*.
COc1ccc(C(C(=O)NC2CCCC2)N(C(=O)c2ccoc2C)c2ccc(C)cc2)cc1 (centres undefined) was read as DT40 TDP1 no CPT 16µM*, HT1080 IDH1KD tx -18%, DT40 TDP1 CPT 18µM*, TGFb inhibitor inconclusive, HT1080NT lethal -25% and HepG2 tox -20%.
COc1ccccc1NC(=O)CN1CCN(CC(=O)Nc2ccccc2Cl)CC1 was read as DT40 TDP1 no CPT -20%, HT1080 IDH1KD tx inconclusive, DT40 TDP1 CPT 25%, TGFb inhibitor -19%, HT1080NT lethal 14% and HepG2 tox -10%.
For Cc1ccc2nc(SCc3nc4c(cnn4-c4ccccc4)c(=O)[nH]3)[nH]c2c1 the results were DT40 TDP1 no CPT 16µM*, HT1080 IDH1KD tx 9%, DT40 TDP1 CPT 21µM*, TGFb inhibitor -19%, HT1080NT lethal 7% and HepG2 tox -22%.
Cc1ncc(CO)c(/C=N/NC(=O)c2ccc(O)cc2)c1O was read as DT40 TDP1 no CPT -8%, HT1080 IDH1KD tx 17%, DT40 TDP1 CPT 1%, TGFb inhibitor -1%, HT1080NT lethal 7% and HepG2 tox -11%.
CCCCCCCCN1C(=O)[C@H](CC(=O)NCCCOCCCC)C[C@@]2(C(=O)OC)CC(C)(C)CC=C12 was read as DT40 TDP1 no CPT 15µM*, HT1080 IDH1KD tx inconclusive, DT40 TDP1 CPT inconclusive and HT1080NT lethal -3%.
`Cc1c(O)cccc1C(=O)N[C@@H](CSc1ccccc1)[C@H](O)CN1C[C@H]2CCCC[C@H]2C[C@H]1C(=O)NC(C)(C)C` gave DT40 TDP1 no CPT 23µM*!, HT1080 IDH1KD tx 18µM*, DT40 TDP1 CPT 9.2µM*!, TGFb inhibitor inconclusive, HT1080NT lethal 13µM* and HepG2 tox 16µM*!.
C#CCn1c(COc2ccccc2C)nc2ccccc21 was read as DT40 TDP1 no CPT inconclusive, DT40 TDP1 CPT -24%, TGFb inhibitor 1% and HepG2 tox -28%.
Nc1ccc(S(=O)(=O)c2ccccc2)nc1 was read as DT40 TDP1 no CPT -3%, HT1080 IDH1KD tx 0%, DT40 TDP1 CPT 6%, TGFb inhibitor -6%, HT1080NT lethal -4% and HepG2 tox -36%.
Cc1ccc(S(=O)(=O)c2[nH]c(-c3ccccc3)nc2SCC(=O)O)cc1 was read as DT40 TDP1 no CPT -9%, DT40 TDP1 CPT -4%, TGFb inhibitor 8% and HepG2 tox -3%.
COc1ccc(OC)c(S(=O)(=O)N2CCN(c3c(C)cccc3C)CC2)c1 was read as DT40 TDP1 no CPT 0%, HT1080 IDH1KD tx -1%, DT40 TDP1 CPT 1%, TGFb inhibitor -4%, HT1080NT lethal 0% and HepG2 tox -21%.
Screening CN(c1ccccc1)S(=O)(=O)c1ccc(C(=O)Nc2ncccc2O)cc1 returned DT40 TDP1 no CPT inconclusive, HT1080 IDH1KD tx 1%, DT40 TDP1 CPT inconclusive, TGFb inhibitor 14%, HT1080NT lethal -3% and HepG2 tox -11%.
COc1cccc(NC(=O)CSc2nccn2C2CCCC2)c1 was read as DT40 TDP1 no CPT inconclusive, DT40 TDP1 CPT 0%, TGFb inhibitor 0% and HepG2 tox -20%.
`c1cc2c3c(c1)CCCN3CCC2` gave DT40 TDP1 no CPT -28%, DT40 TDP1 CPT -11%, TGFb inhibitor -8% and HepG2 tox 1%.
For OCCN(CCO)CC(O)COc1ccc(C23CC4CC(CC(C4)C2)C3)cc1 (centres undefined) the results were DT40 TDP1 no CPT 7.3µM*, HT1080 IDH1KD tx 4%, DT40 TDP1 CPT 7.3µM*, TGFb inhibitor 18µM*, HT1080NT lethal -7% and HepG2 tox -88%.
`COc1ccc(-c2nnc(Nc3ccc(OC)c(C(N)=O)c3)c3ccccc23)cc1` gave DT40 TDP1 no CPT 16µM*, DT40 TDP1 CPT inconclusive, TGFb inhibitor inconclusive and HepG2 tox -25%.
COc1ccc(CC(=O)N2N=C(C)CC2(O)c2cccnc2)cc1OC (centres undefined) was read as DT40 TDP1 no CPT 0%, HT1080 IDH1KD tx 12%, DT40 TDP1 CPT -8%, TGFb inhibitor -3%, HT1080NT lethal 10% and HepG2 tox -19%.
Screening Cc1ccc(C)c(N2CCN(C(=O)c3noc4c3CCCCC4)CC2)c1 returned DT40 TDP1 no CPT inconclusive, DT40 TDP1 CPT inconclusive, TGFb inhibitor 13µM* and HepG2 tox -27%.
Screening O=C(NC1=NCCS1)c1cc(-c2cccnc2)nc2ccccc12 returned DT40 TDP1 no CPT 21µM*, HT1080 IDH1KD tx -20%, DT40 TDP1 CPT 16µM*, TGFb inhibitor 18%, HT1080NT lethal -8% and HepG2 tox -3%.
Screening COc1cc(OC)nc(Nc2nc(C(N)c3ccccc3Cl)cs2)n1 (centres undefined) returned DT40 TDP1 no CPT 26µM*, HT1080 IDH1KD tx inconclusive, DT40 TDP1 CPT inconclusive, TGFb inhibitor 25%, HT1080NT lethal inconclusive and HepG2 tox -33%.
`Cc1csc(SCC(=O)NC2CCS(=O)(=O)C2)n1` (centres undefined) gave DT40 TDP1 no CPT inconclusive, HT1080 IDH1KD tx 15%, DT40 TDP1 CPT 13%, TGFb inhibitor 16%, HT1080NT lethal -1% and HepG2 tox 7%.
Screening COC(=O)[C@]1(C)CCC[C@@]2(C)C3CC[C@@]4(C)C[C@]3(CCC21)CC(=O)N4 (some centres undefined) returned DT40 TDP1 no CPT inconclusive, HT1080 IDH1KD tx 10%, DT40 TDP1 CPT inconclusive, TGFb inhibitor -38%, HT1080NT lethal 5% and HepG2 tox -15%.

Screens (PubChem)
